Results: PubChem BioAssay (NCATS)
Inconclusive results are not listed. Calls of active or inactive are those of the source. Unless noted, calls follow the shape of the full dose curve.

Key:
[1] = biological target: Tyrosyl-DNA phosphodiesterase 1 (Homo sapiens) (UniProt Q9NUW8); assay: Confirmation Assay for Inhibitors of Tyrosyl-DNA Phosphodiesterase (TDP1) (AID 489007; active = well fitted curve in the direction sought with a large enough effect; an effect the other way counts as inactive or inconclusive; also: potency is read from the fitted curve at half-maximal effect; nearly all actives have a fitted effect of over 40% in size); details: recombinant human TDP1 enzymatic activity, dose-response
Chain of Tyrosyl-DNA phosphodiesterase 1 (Homo sapiens) (Q9NUW8 whole entry, looked up): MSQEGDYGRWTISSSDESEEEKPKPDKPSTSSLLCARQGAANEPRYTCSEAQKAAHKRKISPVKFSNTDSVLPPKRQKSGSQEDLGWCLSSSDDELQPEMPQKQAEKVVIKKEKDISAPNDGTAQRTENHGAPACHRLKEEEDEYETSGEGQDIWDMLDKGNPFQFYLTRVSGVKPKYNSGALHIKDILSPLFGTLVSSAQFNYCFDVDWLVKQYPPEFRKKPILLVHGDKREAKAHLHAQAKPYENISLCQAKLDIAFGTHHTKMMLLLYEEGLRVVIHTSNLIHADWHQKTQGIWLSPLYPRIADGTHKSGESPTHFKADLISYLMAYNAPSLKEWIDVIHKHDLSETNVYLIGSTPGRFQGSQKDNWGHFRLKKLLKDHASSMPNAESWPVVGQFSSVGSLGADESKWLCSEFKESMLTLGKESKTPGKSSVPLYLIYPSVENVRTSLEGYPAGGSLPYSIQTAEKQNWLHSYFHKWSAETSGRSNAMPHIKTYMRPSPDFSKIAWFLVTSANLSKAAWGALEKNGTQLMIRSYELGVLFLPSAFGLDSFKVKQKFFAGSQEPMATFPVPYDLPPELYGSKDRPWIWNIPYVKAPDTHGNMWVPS
Summary of the method: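 Loss of AlphaScreen signal reports Tdp1 cleavage of a dual-labelled DNA substrate. Conditions: 1 nM E. coli-derived enzyme, 15 nM substrate, 15 min compound preincubation, 5 min reaction, 10 min bead incubation, all at room temperature.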

[2] = biological target: Estrogen receptor (Homo sapiens) (UniProt P03372); assay: qHTS assay for small molecule antagonists of estrogen receptor alpha signaling (AID 588513; active = well fitted curve in the direction sought with a large enough effect in the signal ratio, with a control signal flat, not every such curve was filed as active; the % refers to the signal ratio; also: % is scaled to controls: 0 for no effect and ±100 for the full control effect); details: ER-alpha-UAS-bla HEK293, beta-lactamase ratio, antagonist mode; series mostly up to 76.9 µM
Chain of Estrogen receptor (Homo sapiens) (P03372 whole entry, looked up): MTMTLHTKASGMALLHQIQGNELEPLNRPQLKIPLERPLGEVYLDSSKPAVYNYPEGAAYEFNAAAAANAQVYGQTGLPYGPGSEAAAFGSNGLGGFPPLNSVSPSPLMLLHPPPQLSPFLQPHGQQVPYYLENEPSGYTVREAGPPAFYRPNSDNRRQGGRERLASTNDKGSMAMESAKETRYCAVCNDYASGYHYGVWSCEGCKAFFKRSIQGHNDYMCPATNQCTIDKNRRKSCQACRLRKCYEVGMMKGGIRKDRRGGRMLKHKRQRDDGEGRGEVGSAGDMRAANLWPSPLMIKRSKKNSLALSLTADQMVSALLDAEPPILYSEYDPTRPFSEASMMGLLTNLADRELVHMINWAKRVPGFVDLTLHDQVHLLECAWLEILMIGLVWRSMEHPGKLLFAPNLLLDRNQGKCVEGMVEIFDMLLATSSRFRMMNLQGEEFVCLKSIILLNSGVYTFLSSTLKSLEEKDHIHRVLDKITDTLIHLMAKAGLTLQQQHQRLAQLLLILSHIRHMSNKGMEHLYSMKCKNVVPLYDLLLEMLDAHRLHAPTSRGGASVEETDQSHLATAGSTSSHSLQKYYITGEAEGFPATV
Summary of the method: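 Antagonist-mode qHTS in ER-alpha-UAS-bla HEK 293 cells: compound titration, 0.5nM estradiol for 18 h, CCF4 fluorescence, Hill-derived IC50.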

[3] = biological target: Estrogen receptor (Homo sapiens) (UniProt P03372); assay: qHTS assay for small molecule agonists of estrogen receptor alpha signaling (AID 588514); details: ER-alpha-UAS-bla HEK293, beta-lactamase ratio, 18 h; series mostly up to 76.8 µM; also: potency is read from the fitted curve at half-maximal effect; nearly all actives have a fitted effect of over 70% in size
Summary of the method: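 Fluorescence from CCF4 cleavage reports ER-alpha-driven beta-lactamase expression in HEK 293 cells treated 18 hrs at 37 C. Data normalized to 17-beta-estradiol (20 nM) and DMSO, fitted to Hill equation.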

[4] = biological target: Bile acid receptor (Homo sapiens) (UniProt Q96RI1); assay: qHTS assay for small molecule antagonists of farnesoid X receptor signaling (AID 588526); details: HEK293T FXR-UAS-bla, beta-lactamase ratio, antagonist mode; series mostly up to 76.7 µM; also: % is scaled to controls: 0 for no effect and ±100 for the full control effect
Chain of Bile acid receptor (Homo sapiens) (Q96RI1 whole entry, looked up): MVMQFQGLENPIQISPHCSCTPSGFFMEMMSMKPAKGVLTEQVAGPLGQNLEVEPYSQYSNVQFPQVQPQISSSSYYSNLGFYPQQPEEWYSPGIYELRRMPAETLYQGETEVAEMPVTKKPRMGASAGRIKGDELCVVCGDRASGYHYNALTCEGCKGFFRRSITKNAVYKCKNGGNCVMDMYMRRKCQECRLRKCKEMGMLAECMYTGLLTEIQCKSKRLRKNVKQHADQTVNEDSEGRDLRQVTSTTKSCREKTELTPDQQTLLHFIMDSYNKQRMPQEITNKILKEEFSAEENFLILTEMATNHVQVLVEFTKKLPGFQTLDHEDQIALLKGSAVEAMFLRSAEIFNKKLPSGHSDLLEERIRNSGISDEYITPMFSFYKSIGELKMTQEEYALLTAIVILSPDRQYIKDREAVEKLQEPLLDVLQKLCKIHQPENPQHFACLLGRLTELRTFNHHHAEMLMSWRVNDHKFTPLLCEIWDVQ
Summary of the method: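 Concentration-response titrations were fitted to the Hill equation for half-maximal inhibition and maximal response, with data normalised to 50 uM chenodeoxycholic acid and DMSO control wells. Cells: FXR-UAS-bla HEK293T, dialyzed FBS.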

[5] = qHTS assay for small molecule antagonists of peroxisome proliferator-activated receptor delta signaling (AID 588535); details: HEK293T PPARd-UAS-bla, beta-lactamase FRET ratio, 18 h; 460 nm channel;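 also: cells co-treated with a PPAR-delta agonist as stimulator during compound exposure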
Summary of the method: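 Compounds tested in titration on PPAR-delta-UAS-bla HEK293T cells grown in charcoal/dextran-stripped serum (2%); beta-lactamase activity read via CCF4 emission at 460 and 530 nm.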

[6] = biological target: Peroxisome proliferator-activated receptor gamma (Homo sapiens) (UniProt P37231); assay: qHTS assay for small molecule agonists of peroxisome proliferator-activated receptor gamma signaling (AID 588536; active = well fitted curve in the direction sought with a large enough effect in the signal ratio, with a control signal flat, not every such curve was filed as active; the % refers to the signal ratio;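 also: 0% = DMSO basal wells and 100% = rosiglitazone at 2 µM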); details: HEK293 PPARg-UAS-bla, beta-lactamase ratio, 16 h, percent of rosiglitazone response, DMSO as zero; series mostly up to 76.7 µM
Chain of Peroxisome proliferator-activated receptor gamma (Homo sapiens) (P37231 whole entry, looked up): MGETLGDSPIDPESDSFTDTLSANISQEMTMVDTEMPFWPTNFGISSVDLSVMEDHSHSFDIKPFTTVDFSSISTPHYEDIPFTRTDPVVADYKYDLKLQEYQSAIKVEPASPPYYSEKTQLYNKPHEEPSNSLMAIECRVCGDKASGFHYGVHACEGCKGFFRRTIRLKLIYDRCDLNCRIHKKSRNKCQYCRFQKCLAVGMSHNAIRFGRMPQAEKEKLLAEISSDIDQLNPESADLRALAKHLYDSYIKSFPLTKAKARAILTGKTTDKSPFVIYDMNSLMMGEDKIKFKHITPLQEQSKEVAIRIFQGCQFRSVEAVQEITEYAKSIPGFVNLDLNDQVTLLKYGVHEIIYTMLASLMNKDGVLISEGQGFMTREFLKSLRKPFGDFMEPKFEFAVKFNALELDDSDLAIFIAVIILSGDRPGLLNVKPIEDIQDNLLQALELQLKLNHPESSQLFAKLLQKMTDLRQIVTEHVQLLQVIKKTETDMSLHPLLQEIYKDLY
Summary of the method: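 Compound treatment: 16 h, 37 C, HEK293 GeneBLAzer cells. Detection: CCF4, 2 h RT. Values: Hill-fit EC50, efficacy as % of 2 uM rosiglitazone.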

[7] = biological target: Vitamin D3 receptor (Homo sapiens) (UniProt P11473); assay: qHTS assay for small molecule agonists of vitamin D receptor signaling (AID 588543); details: HEK293T VDR-UAS-bla, beta-lactamase ratio, 16 h; series mostly up to 76.8 µM;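 also: 0% = DMSO basal and 100% = reference agonist control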
Chain of Vitamin D3 receptor (Homo sapiens) (P11473 whole entry, looked up): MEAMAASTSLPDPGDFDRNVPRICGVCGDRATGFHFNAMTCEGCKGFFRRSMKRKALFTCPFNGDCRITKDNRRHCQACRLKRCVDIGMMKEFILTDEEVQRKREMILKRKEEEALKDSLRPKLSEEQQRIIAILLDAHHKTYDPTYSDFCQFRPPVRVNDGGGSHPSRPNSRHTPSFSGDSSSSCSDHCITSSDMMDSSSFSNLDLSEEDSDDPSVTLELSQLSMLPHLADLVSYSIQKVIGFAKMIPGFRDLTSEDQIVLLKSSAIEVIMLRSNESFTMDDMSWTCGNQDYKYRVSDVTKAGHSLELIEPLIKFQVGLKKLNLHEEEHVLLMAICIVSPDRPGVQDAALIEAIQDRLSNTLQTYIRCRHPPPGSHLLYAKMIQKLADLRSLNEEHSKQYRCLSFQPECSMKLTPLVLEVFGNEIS
Summary of the method: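 Measured: β-lactamase reporter activity (CCF4, 405 nm excitation, 460/530 nm emission) in HEK293T VDR-UAS-bla cells after 16 h compound exposure at 37 °C. Normalization against 50 nM 1α,25-dihydroxyvitamin D3 and DMSO; Hill-fit EC50.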

[8] = qHTS assay for small molecule agonists of retinoid X receptor alpha signaling (AID 588544); details: HEK293T RXRa-UAS-bla, beta-lactamase reporter, 18 h; 530 nm emission;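 as to activation: 0% = DMSO basal wells and 100% = reference agonist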
[9] = biological target: Retinoic acid receptor RXR-alpha (Homo sapiens) (UniProt P19793); assay: as above; details: HEK293T RXRa-UAS-bla, beta-lactamase reporter, 18 h; series mostly up to 76.7 µM
Chain of Retinoic acid receptor RXR-alpha (Homo sapiens) (P19793 whole entry, looked up): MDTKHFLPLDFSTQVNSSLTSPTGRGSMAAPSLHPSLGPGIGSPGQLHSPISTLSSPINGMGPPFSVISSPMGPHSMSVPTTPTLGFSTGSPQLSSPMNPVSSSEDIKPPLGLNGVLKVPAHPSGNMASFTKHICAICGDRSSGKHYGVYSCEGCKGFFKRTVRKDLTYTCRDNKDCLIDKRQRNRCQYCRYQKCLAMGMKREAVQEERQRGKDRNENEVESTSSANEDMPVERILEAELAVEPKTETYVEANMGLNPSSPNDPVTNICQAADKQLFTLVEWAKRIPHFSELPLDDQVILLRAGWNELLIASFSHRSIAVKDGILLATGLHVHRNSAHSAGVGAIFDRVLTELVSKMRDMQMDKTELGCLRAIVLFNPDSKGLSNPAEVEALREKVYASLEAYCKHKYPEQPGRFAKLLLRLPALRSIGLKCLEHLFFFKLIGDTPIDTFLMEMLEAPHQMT

[10] = biological target: Thyroid hormone receptor beta (Homo sapiens) (UniProt P10828); assay: qHTS assay for small molecule agonists of thyroid hormone receptor beta signaling (AID 588545); details: TR-UAS-bla GripTite HEK 293, beta-lactamase ratio, agonist mode, 18 h; series mostly up to 76.7 µM;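 also: 0% = DMSO only and 100% = 10 nM T3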
Chain of Thyroid hormone receptor beta (Homo sapiens) (P10828 whole entry, looked up): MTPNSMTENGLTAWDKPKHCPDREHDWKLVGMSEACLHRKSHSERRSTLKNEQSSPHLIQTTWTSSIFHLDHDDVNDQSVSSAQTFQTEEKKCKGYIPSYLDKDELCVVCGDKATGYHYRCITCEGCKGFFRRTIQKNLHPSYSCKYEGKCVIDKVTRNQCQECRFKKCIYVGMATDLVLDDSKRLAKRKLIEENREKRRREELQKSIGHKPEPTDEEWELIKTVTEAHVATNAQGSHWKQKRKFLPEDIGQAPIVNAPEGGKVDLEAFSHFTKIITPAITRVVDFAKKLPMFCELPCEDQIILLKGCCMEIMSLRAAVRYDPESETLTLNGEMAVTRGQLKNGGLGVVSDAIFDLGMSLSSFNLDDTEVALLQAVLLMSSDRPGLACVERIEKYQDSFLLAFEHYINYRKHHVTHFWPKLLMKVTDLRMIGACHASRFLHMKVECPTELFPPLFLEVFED
Summary of the method: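 Beta-lactamase reporter activity under TR response element control is measured in HEK 293 cells after 18 hrs compound exposure. Signal is ratiometric CCF4 fluorescence, 460/530 nm.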

[11] = qHTS assay for small molecule antagonists of retinoid X receptor alpha signaling (AID 588546; active = well fitted inhibition curve with a large enough effect in the signal ratio, with a control signal flat, not every such curve was filed as active; the % refers to the signal ratio;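 also: cells stimulated with 9-cis-retinoic acid as agonist; % is scaled to controls: 0 for no effect and ±100 for the full control effect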); details: HEK293T RXRa-UAS-bla, beta-lactamase ratio, antagonist mode; measured here: W530 green channel, cytotoxicity proxy
Summary of the method: (§1)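 Beta-lactamase reporter inhibition, read as CCF4 fluorescence ratio (ex 405, em 460/530 nm) after 2 h at RT. HEK293T UAS-bla cells, 2500/well, were stimulated with 9-cis-RA at 500 or 100 nM final alongside test compound for 18 h at 37 C.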

[12] = biological target: Retinoic acid receptor RXR-alpha (Homo sapiens) (UniProt P19793); assay: as above; details: HEK293T RXRa-UAS-bla, beta-lactamase ratio, antagonist mode
Summary of the method: as §1

[13] = qHTS assay for small molecule agonists of the antioxidant response element (ARE) signaling pathway (AID 651741; active = well fitted activation curve with a large enough effect in the signal ratio; the % refers to the signal ratio; also: potency is read from the fitted curve at half-maximal effect); details: HepG2 ARE-bla reporter, beta-lactamase FRET ratio, 16 h; series mostly up to 96 µM
Summary of the method: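 Beta-lactamase reporter expression driven by the antioxidant response element in HepG2 cells was detected by fluorescence with LiveBLAzer B/G FRET substrate (2 h, room temperature) following 16 h compound treatment at 37 C.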

[14] = qHTS assay for small molecule activators of the p53 signaling pathway (AID 651743; active = well fitted activation curve with a large enough effect in the signal ratio, not every such curve was filed as active; the % refers to the signal ratio; also: % of control where 0% means no effect); details: HCT-116 p53RE-bla, beta-lactamase FRET ratio, 16 h; activation: stronger effect = higher value
Summary of the method: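 Here HCT-116 cells with an integrated p53-responsive beta-lactamase gene were incubated with compounds (16 hours, 37 C) after a 5-hour plating period; beta-lactamase activity was detected as fluorescence intensity via B/G FRET substrate.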

[15] = qHTS assay for small molecule activators of the nuclear factor-kappa B (NF-kB) signaling pathway (AID 651749; active = well fitted activation curve with a large enough effect in the signal ratio; the % refers to the signal ratio; also: % of control where 0% means no effect); details: NF-kB-bla ME-180 cells, beta-lactamase FRET ratio, 16 h; stronger effect = higher value
Summary of the method: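 Beta-lactamase reporter expression, controlled by NF-kB response elements in ME-180 cells, was quantified fluorometrically via FRET disruption; cells at 2,000/well had been incubated with 23 nL test compound for 16 hr.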

[16] = qHTS assay for environmental chemicals that activate the Aryl hydrocarbon Receptor (AhR) signaling pathway (AID 651777; active = well fitted curve in the direction sought with a large enough effect; an effect the other way counts as inactive or inconclusive; also: % of control where 0% means no effect; nearly all actives have a fitted effect of over 15% in size); details: 1A2-DRE human hepatoma cells, luciferase, 24 h; activation: stronger effect = higher value
Summary of the method: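 Quantitative HTS in stably transfected human liver-derived cells whose luciferase gene sits downstream of the CYP1A2 promoter and dioxin response element. After 24 hr exposure at 37 C, One-Glo luminescence was measured.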

[17] = biological target: Peroxisome proliferator-activated receptor alpha (Homo sapiens) (UniProt Q07869); assay: qHTS assay for small molecule agonists of the peroxisome proliferator-activated receptor alpha (PPARalpha) signaling pathway (AID 651778; active = well fitted curve in the direction sought with a large enough effect; an effect the other way counts as inactive or inconclusive; also: % of control where 0% means no effect); details: PathHunter PPARalpha complementation, chemiluminescence, 6 h; max response: stronger effect = higher value
Chain of Peroxisome proliferator-activated receptor alpha (Homo sapiens) (Q07869 whole entry, looked up): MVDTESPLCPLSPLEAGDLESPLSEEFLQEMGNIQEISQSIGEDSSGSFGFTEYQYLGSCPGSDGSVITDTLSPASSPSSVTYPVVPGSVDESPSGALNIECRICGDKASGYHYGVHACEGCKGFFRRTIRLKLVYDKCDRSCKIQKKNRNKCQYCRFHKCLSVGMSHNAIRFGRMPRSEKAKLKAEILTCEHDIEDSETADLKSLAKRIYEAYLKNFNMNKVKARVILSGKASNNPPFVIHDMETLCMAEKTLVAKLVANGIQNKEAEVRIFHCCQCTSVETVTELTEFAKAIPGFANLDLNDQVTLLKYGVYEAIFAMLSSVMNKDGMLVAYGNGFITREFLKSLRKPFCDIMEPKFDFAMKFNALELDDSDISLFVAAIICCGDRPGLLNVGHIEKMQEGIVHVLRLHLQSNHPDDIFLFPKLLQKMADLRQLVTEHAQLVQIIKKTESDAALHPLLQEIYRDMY
Summary of the method: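 Cells plated at 2,000/well and held overnight at 37 C, 5% CO2, then compound added by pin tool for 6 hr; after PathHunter detection reagent and 60 min at room temperature, chemiluminescence from enzyme complementation was read.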

[18] = qHTS assay for small molecule agonists of the antioxidant response element (ARE) signaling pathway measured by Nrf2-dependant transcriptional activity - cell viability counter screen (AID 720653; active = well fitted curve in the direction sought with a large enough effect in the repeat runs; an effect the other way counts as inactive or inconclusive; also: % is scaled to controls: 0 for no effect and ±100 for the full control effect); details: ARE-bla HepG2 viability, CellTiter-Glo ATP luminescence, 16 h; max response: stronger effect = lower value
Summary of the method: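 ARE-bla HepG2 cells (2,000/well) rested 5 hrs at 37C/5% CO2, then exposed to compounds in DMSO for 16 hrs. Viability was read in the same wells as intracellular ATP by luminescence, 30 min at room temperature after reagent addition.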

[19] = biological target: Nuclear receptor subfamily 1 group I member 2 (Rattus norvegicus) (UniProt Q9R1A7); assay: qHTS assay for small molecule activators of the rat pregnane X receptor (rPXR) signaling pathway (AID 651751; call rule not given here; also: 0% is about no effect); details: rPXR reporter cells, luciferase (One-Glo), 24 h
Chain of Nuclear receptor subfamily 1 group I member 2 (Rattus norvegicus) (Q9R1A7 whole entry, looked up): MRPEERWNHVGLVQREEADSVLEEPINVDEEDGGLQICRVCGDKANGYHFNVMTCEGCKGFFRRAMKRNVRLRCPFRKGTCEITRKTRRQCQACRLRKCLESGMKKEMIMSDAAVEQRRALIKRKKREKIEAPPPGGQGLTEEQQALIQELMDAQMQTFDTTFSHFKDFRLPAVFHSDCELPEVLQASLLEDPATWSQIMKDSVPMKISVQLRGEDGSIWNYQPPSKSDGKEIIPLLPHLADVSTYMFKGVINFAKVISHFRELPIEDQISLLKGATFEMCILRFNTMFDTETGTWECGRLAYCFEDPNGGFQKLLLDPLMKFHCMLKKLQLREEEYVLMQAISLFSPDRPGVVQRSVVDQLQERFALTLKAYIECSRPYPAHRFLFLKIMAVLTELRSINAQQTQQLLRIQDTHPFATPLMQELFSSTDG

[20] = qHTS assay for small molecule activators of the human pregnane X receptor (PXR) signaling pathway (AID 720659; call rule not given here; also: 0% is about no effect); details: DPX-2 HepG2 CYP3A4-luciferase, 24 h; series mostly up to 92.3 µM

| Structure (SMILES) | Potency [1] | outcome [2] | Potency [3] | Potency [4] | max response [5] [%] | outcome [6] | Potency [7] | max response [8] [%] | Potency [9] | Potency [10] | max response [11] [%] | max response [12] | Potency [13] | activation [14] | activation [15] | activation [16] | max response [17] | max response [18] | max response [19] | outcome [20] |
| --- | --- | --- | --- | --- | --- | --- | --- | --- | --- | --- | --- | --- | --- | --- | --- | --- | --- | --- | --- | --- |
| O=C(O)[C@@H](O)[C@@H](O)[C@H](O)[C@H](O)CO | 5.01 µM (active) |  |  |  |  |  |  |  |  |  |  |  |  |  |  |  |  |  |  |  |
| N[C@@H](Cc1ccccc1)C(=O)O |  | inactive | 11.2 µM (active) | inactive | -16.9 | inactive | inactive | -4.85 | inactive | inactive | -15 | 7.11% (inactive) | 54.5 µM (active) | -1.26% (inactive) | 0.13% (inactive) | -0.444% (inactive) | -0.0138% (inactive) | -5.99% (inactive) | -0.251% (inactive) | inactive |
